Screening results from PubChem.
AddAB inh – less growth of phage-infected E. coli with AddAB; E. coli expressing H. pylori AddAB, absorbance growth; inhibition, % at 11.9 µM; hit rate 0.29% among 330,000; in the data active = inhibition above about 12%;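 also: 0% = vehicle wells of infected cells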
phage Ecoli inh – E. coli growth loss with phage present; growth absorbance; inhibition, % at 11.9 µM; hit rate 0.26% among 360,000; in the data active = inhibition above about 11%
E coli growth-1 – counter-screen for AddAB inhibitors: E. coli growth inhibition | AID 449728 | inhibition, % at 11.9 µM | E. coli V3065 growth, OD600 absorbance, 18 h | hit rate 0.27% among 330,000;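 active = inhibition above the campaign's mean inhibition across all tested compounds plus 3 SD, cut at about 9.9% in these data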;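 also: uninfected addAB+ strain grown without phage in ampicillin broth; 0% = DMSO wells and 100% = ciprofloxacin 0.95 µg/ml wells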
E coli growth-2 – inhibitors of Escherichia coli growth; OD600, 23 h; stronger effect = lower value; OD600 absorbance (test concentration not listed); hit rate 0.21% among 330,000;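 active = OD600 absorbance below the run mean of sample wells minus 3.6 SD, in any replicate, cut at about 0.56 in these data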
Tat transport – E. coli Tat transport inhibition; E. coli MC4100 TorA-mCherry Tat export, fluorescence; inhibition, % at 10 µM; hit rate 0.036% among 340,000; AID 488895;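 active = mean replicate inhibition at least 50% and at least half of replicates individually reaching 50%; inconclusive = only one of the two criteria met; inactive = neither criterion met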;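 also: exported cargo escapes ClpAP degradation while cytoplasmic cargo is degraded and loses fluorescence; 0% = median of neutral control wells and 100% = median of NaSCN control wells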
AddAB conf – growth loss of T4-infected E. coli expressing H. pylori AddAB, confirmed. shares compounds with AddAB inh. E. coli V3065 expressing H. pylori AddAB, T4 phage, OD; T4 phage with gene 2 nonsense mutations. inhibition, % at 11.9 µM. hit rate 64% among 880;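 active = mean inhibition above a set limit taken from the earlier primary screen, cut at about 13% in these data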;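 also: higher means less bacterial growth since AddAB block lets phage replicate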
RecBCD counter – reduces growth of phage-infected RecBCD+ E. coli, AddAB inhibitor counter-screen | shares compounds with AddAB inh | E. coli V66 + mutant T4 phage, OD growth | inhibition, % at 11.9 µM | hit rate 73% among 880;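 active = mean inhibition above the mean of solvent-only control wells plus 3 SD, cut at about 4% in these data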;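 also: optical density read after an 18 h incubation at 37 °C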
bact viab count – counter-screen: bacterial growth inhibition | bacterial viability, absorbance (AddAB counterscreen) | hit rate 35% among 880 | shares compounds with AddAB inh | AID 488956 | inhibition, % at 11.9 µM; in the data active = inhibition above about 25%
RecBCD conf – growth loss of phage-infected V66 E. coli, RecBCD confirmation screen; shares compounds with phage Ecoli inh; E. coli V66 + T4 2- phage, growth OD; inhibition, % at 11.9 µM; hit rate 45% among 890; AID 651982;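 active = mean inhibition over triplicates exceeding the hit threshold derived in the original primary screen, cut at about 11% in these data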
Ecoli viability – counter-screen for RecBCD inhibitors: inhibitors of bacterial viability; AID 651983; inhibition, % at 11.9 µM; E. coli viability, absorbance (OD) growth; hit rate 29% among 890; shares compounds with phage Ecoli inh; in the data active = inhibition above about 20%;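 also: E. coli strain V66 grown with compound alone and no phage infection; 0% = bacteria with DMSO vehicle only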
AddAB phage OD – growth loss of phage-infected AddAB E. coli, RecBCD counter-screen | shares compounds with phage Ecoli inh | E. coli expressing H. pylori AddAB + T4 phage, OD growth; gene 2 mutant T4, recBCD-deleted host | inhibition, % at 11.9 µM | hit rate 45% among 890 | AID 651984;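 active = mean inhibition above the solvent-only control wells' mean plus 3 SD, cut at about 22% in these data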;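 also: higher means less bacterial growth from phage killing when AddAB is blocked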
* marks the source's active call; other numbers are inactive results; ? = inconclusive; / = no result shown. Compounds with a hit are over-represented: about 0.5% of the library has one in this group of screens.

SMILES | AddAB inh | phage Ecoli inh | E coli growth-1 | E coli growth-2 | Tat transport | AddAB conf | RecBCD counter | bact viab count | RecBCD conf | Ecoli viability | AddAB phage OD
O=C(NCc1nc2ccccc2[nH]1)C1=CC(C2CCCCC2)CC(OCc2ccc(CO)cc2)O1 (configuration not stated) | / | / | / | 0.7 | / | / | / | / | / | / | /
CCn1cc(C(=O)NCCC(=O)OC)c(=O)c2cc3c(cc21)OCO3 | 0 | 2 | 0 | 0.68 | -1 | / | / | / | / | / | /
NC(=O)C1CC2(CC(c3cccc(NC(=O)C4CCC(=O)N4)c3)=NO2)CN1C(=O)c1ccccc1 (configuration not stated) | / | / | / | 0.67 | / | / | / | / | / | / | /
O=C(Cc1cccs1)NCCn1ccc2ccccc21 | 99* | 3 | 95* | 0.77 | 7 | -1 | 2 | -1 | / | / | /
O=C(O)/C=C/c1ccc([N+](=O)[O-])o1 | 46* | 18* | 73* | 0.4* | 14 | 101* | 16* | 77* | 20* | 19 | 101*
Cc1nnc(NC(=O)c2ccc(N3CCCC3=O)cc2)s1 | / | 6 | / | 0.68 | -3 | / | / | / | / | / | /
O=C(NNC(=O)c1cc2cc(Br)ccc2oc1=O)c1ccc(O)cc1O | 24* | 18* | 23* | 0.69 | -4 | 11 | 14* | 13 | 3 | 6 | 8
Cc1onc(-c2ccccc2)c1C(=O)NC(=S)NNC(=O)c1ccc(O)cc1O | 20* | 15* | 20* | 0.56 | 2 | 13* | 14* | 18 | 9 | 11 | 25*
CCCCC(=O)NC(c1cccs1)c1cc(Cl)c2cccnc2c1O (configuration not stated) | 16* | 17* | 18* | 0.66 | -5 | 21* | 17* | 16 | 11 | 11 | 19
CCn1cc(C(=O)NCC(C)C)c(=O)c2cc(F)c(N3CCN(C)CC3)cc21 | 99* | 87* | 100* | 0.075* | / | 100* | 100* | 101* | 90* | 101* | 102*
Cc1ccccc1CNC(=O)c1ccccc1C | 2 | 1 | 2 | 0.68 | -5 | / | / | / | / | / | /
O=C(CSc1nc2ccccc2[nH]1)Nc1ccc(N2CCOCC2)cc1 | 25* | 13* | 14* | 0.6 | -16 | 13* | 17* | 15 | 8 | 12 | 13
CCCCC(C)=NNC(=O)NC1CCCCC1 | / | / | / | 0.72 | / | / | / | / | / | / | /
O=C(Oc1c(CN2CCOCC2)cc(Cl)c2cccnc12)c1cccs1 | -2 | -3 | -8 | 0.67 | 3 | / | / | / | / | / | /
COc1ccc(NC(=O)CSc2nnc(-c3ccc(F)cc3)o2)cn1 | 21* | 24* | 9 | 0.59 | -76 | 29* | 17* | 20 | 21* | 21* | 39*
CCCCC(=O)NC(c1ccc(Cl)cc1)c1ccc2cccnc2c1O (configuration not stated) | 31* | 20* | 30* | / | -5 | 29* | 22* | 23 | 12* | 14 | 33*
CCC(=O)NC(c1cc(Cl)c2cccnc2c1O)C(C)C (configuration not stated) | 15* | 18* | 17* | 0.66 | -3 | 4 | 12* | 5 | 5 | 8 | 13
CCc1ccc(Nc2c([N+](=O)[O-])c(=O)oc3ccccc23)cc1 | 3 | 1 | 3 | 0.64 | 0 | / | / | / | / | / | /
O=C(NN=Cc1c(F)cccc1Cl)c1ccc(Cn2cc(Br)cn2)o1 | / | / | / | 0.65 | / | / | / | / | / | / | /
CCOC1OC(C(=O)NCc2ccccc2)=CC(c2ccc(C(F)(F)F)cc2)C1CCCO (configuration not stated) | / | / | / | 0.66 | / | / | / | / | / | / | /
Cc1cc(C)c2c(N=NN3CCCCC3)[nH]nc2n1 | 98* | 14* | 89* | 0.65 | -7 | 91* | 7.7* | 43* | 9 | 10 | 53*
CC(=O)OCC1=C(C(=O)O)N2C(=O)C(NC(=O)C(C)Cn3nc(C)c(Cl)c3C)C2SC1 (configuration not stated) | -1 | 2 | 0 | 0.64 | 4 | / | / | / | / | / | /
O=C(NNC(=O)c1ccc([N+](=O)[O-])o1)c1ccccc1 | 68* | 26* | 86* | 0.35* | -2 | 103* | 23* | 70* | 18* | 21* | 102*
CCn1cc(C(=O)NCCCN(C)C)c(=O)c2cc(F)c(N3CCN(C)CC3)cc21 | 100* | 93* | 99* | 0.051* | 37 | 97* | 90* | 101* | 70* | 99* | 101*
NC1CCN(c2c(F)cc3c(=O)c(C(=O)O)cn(C4CC4)c3c2Cl)C1 (configuration not stated) | 97* | 99* | 98* | 0.066* | 149* | 102* | 100* | 102* | 101* | 101* | 99*
SMILES | AddAB inh | phage Ecoli inh | E coli growth-1 | E coli growth-2 | Tat transport | AddAB conf | RecBCD counter | bact viab count | RecBCD conf | Ecoli viability | AddAB phage OD
COc1cccc(/C=C2/SC(=S)N(CC(=O)NNC(=O)c3ccccc3O)C2=O)c1 | 13* | 14* | 7 | 0.65 | 9 | 17* | 14* | 16 | 11* | 15 | 17
Oc1c(C(c2ccccc2Cl)N2CCCC2)ccc2cccnc12 (configuration not stated) | 25* | 16* | 24* | 0.38* | 10 | 13* | 12* | 1 | 4 | 6 | 16
Cn1cc(CC(=O)N2CCN(c3ccccc3F)CC2)c2ccccc21 | 2 | 84* | -1 | 0.69 | -9 | / | / | / | -2 | -2 | -7
CC[C@]12C(=O)N(C)CC(C3C(=O)N(Cc4ccccc4)C(=O)C31)N2C(=O)c1ccc(F)cc1 (some centres not stated) | / | / | / | 0.66 | / | / | / | / | / | / | /
CCCCNC1=CC(=O)C(=O)c2ccccc21 | 29* | 21* | 25* | 0.42* | -29 | 32* | 9.9* | 19 | 13* | 15 | 22*
CC1NC(=O)C(CCC(N)=O)NC(=O)c2cc([N+](=O)[O-])cc(I)c2NCCC(C(N)=O)NC1=O (configuration not stated) | / | / | / | 0.71 | / | / | / | / | / | / | /
CCn1cc(C(=O)N[C@H](C)c2ccccc2)c(=O)c2cc(F)c(N3CCN(C)CC3)cc21 | 2 | -2 | -1 | 0.72 | 12 | / | / | / | / | / | /
CC[n+]1ccccc1/C=C1\Sc2ccc(C)cc2N1C | 2 | 0 | 2 | 0.64 | -2 | / | / | / | / | / | /
